# Laboratory results taken from PubChem BioAssay (EPA / NIEHS).
# Records with an inconclusive call do not appear. Active and inactive are the calls of the source. How the source made its calls: active means hit-call score of the fitted dose curve at least 0.9, where 1 is the maximum; inconclusive means response in the unintended direction; inactive means score below 0.9.
# Key:
# [1] = target: guinea pig Leukotriene D4 Receptor (LTD4), CYSLTR1 (gene 100135514) (UniProt Q2NNR5); test: NVS_GPCR_gLTD4: NovaScreen (NVS) G Protein-Coupled Receptor Assay for guinea pig Leukotriene D4 Receptor (LTD4) (AID 2283248)
# Outline: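 Guinea pig lung membrane preparation; bound radioligand measured by filter scintillation after 1 h, loss of signal versus DMSO marking displacement. Compounds tested at 25 uM in duplicate, hits retested to max 50 uM.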
# [2] = system: guinea pig Muscarinic, Peripheral (Mperiperal) Receptor, Non-selective Binding, gene 100379235; test: NVS_GPCR_gMPeripheral_NonSelective: NovaScreen (NVS) G Protein-Coupled Receptor Assay for guinea pig Muscarinic, Peripheral (Mperiperal) Receptor, Non-selective Binding (AID 2283250)
# Outline: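 Screened in duplicate at 25 uM, hits retested in concentration series to 50 uM max, using bladder membrane radioligand displacement from guinea pig. Filtration and scintillation counting 1 h post-dose, fitted relative to DMSO.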
# [3] = target: human Serotonin, 5-Hydroxytryptamine Receptor 5A (5HT5A), HTR5A (gene 3361) (UniProt P47898); test: NVS_GPCR_h5HT5A: NovaScreen (NVS) G Protein-Coupled Receptor Assay for human Serotonin, 5-Hydroxytryptamine Receptor 5A (5HT5A) (AID 2283251)
# Outline: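 Membranes from HEK293 cells, radioligand binding read by filtration and scintillation after 1 h. Single-concentration duplicate testing at 25 uM, then concentration-response for actives; positive-direction fitting relative to DMSO.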
# [4] = target: human Serotonin, 5-Hydroxytryptamine Receptor 6 (5HT6), HTR6 (gene 3362) (UniProt P50406); test: NVS_GPCR_h5HT6: NovaScreen (NVS) G Protein-Coupled Receptor Assay for human Serotonin, 5-Hydroxytryptamine Receptor 6 (5HT6) (AID 2283253)
# Outline: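 Filter scintillation counting of radioligand displacement from HEK293-expressed 5HT6, 1 hour post-dose, with loss of signal relative to DMSO. Single 25 uM duplicates first, with concentration series for confirmation.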
# [5] = target: human Serotonin, 5-Hydroxytryptamine Receptor 7 (5HT7), HTR7 (gene 3363) (UniProt P34969); test: NVS_GPCR_h5HT7: NovaScreen (NVS) G Protein-Coupled Receptor Assay for human Serotonin, 5-Hydroxytryptamine Receptor 7 (5HT7) (AID 2283255);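 further: hits reduce specific radioligand binding relative to DMSO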
# Outline: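 Filter-bound radioactivity counted after 1 h, with loss of specific radioligand binding fitted against DMSO. Membrane protein came from CHO cells expressing human 5HT7. Chemicals were tested first at 25 uM in duplicate, then in concentration series if active.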
# [6] = target: human Adrenergic, Beta 1 Receptor (Adrb1), ADRB1 (gene 153) (UniProt P08588); test: NVS_GPCR_hAdrb1: NovaScreen (NVS) G Protein-Coupled Receptor Assay for human Adrenergic, Beta 1 Receptor (Adrb1) (AID 2283258)
# Outline: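 Membranes/protein extracted from human neuroepithelioma cells, radioligand competition binding read by filtration and scintillation 2 h post-dose. Single 25 uM duplicate screen, then concentration-response follow-up; DMSO as negative control.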
# [7] = target: human Adrenergic, Alpha 2c Receptor (Adra2C), ADRA2C (gene 152) (UniProt P18825); test: NVS_GPCR_hAdra2C: NovaScreen (NVS) G Protein-Coupled Receptor Assay for human Adrenergic, Alpha 2c Receptor (Adra2C) (AID 2283259)
# Outline: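 Screened first in duplicate at 25 uM, with actives then run as concentration series. Membranes from Sf9 cells were exposed for 1 h, and displacement of radioligand was counted after filtration, using DMSO as baseline.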
# [8] = target: Beta-2 adrenergic receptor (Homo sapiens) (UniProt P07550); test: NVS_GPCR_hAdrb2: NovaScreen (NVS) G Protein-Coupled Receptor Assay for human Adrenergic, Beta 2 Receptor (Adrb2) (AID 2283261)
# Outline: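 Compounds screened in duplicate at 25 uM, then actives in concentration series. Human beta-2 receptor from CHO material, cell-free; radioligand displacement after 1 h measured by filtration and scintillation against DMSO baseline.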
# [9] = target: Type-1 angiotensin II receptor (Homo sapiens) (UniProt P30556); test: NVS_GPCR_hAT1: NovaScreen (NVS) G Protein-Coupled Receptor Assay for human Angiotensin II receptor type 1 (AT1) (AID 2283263)
# Outline: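 Hits from a 25 uM duplicate screen (threshold e.g. 30% inhibition) were run in concentration-response with 50 uM top concentration. Displacement of specific radioligand from KAN-TS membrane preparations measured after 3 h by filter scintillation, DMSO as baseline.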
# [10] = target: human Dopamine Receptor D4.4 (DRD4.4), DRD4 (gene 1815) (UniProt P21917); test: NVS_GPCR_hDRD4.4: NovaScreen (NVS) G Protein-Coupled Receptor Assay for human Dopamine Receptor D4.4 (DRD4.4) (AID 2283264)
# Outline: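 Filter-binding assay with a tritiated or iodinated ligand, cell-free receptor prepared from CHO, 1 hour. Loss of bound radioactivity versus DMSO; single 25 uM duplicate screen, then concentration-response for actives.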
# [11] = target: guinea pig Opioid, Kappa 1 Receptor (OpiateK), OPRK1 (gene 100135587) (UniProt P41144); test: NVS_GPCR_gOpiateK: NovaScreen (NVS) G Protein-Coupled Receptor Assay for guinea pig Opioid, Kappa 1 Receptor (OpiateK) (AID 2283252);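 further: active means reduced radioligand binding relative to DMSO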
# Outline: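 Radioligand binding to kappa opioid receptor in guinea pig cerebellar membranes, read by filtration and scintillation at 2 h. Compounds first tested in duplicate at 25 uM, then actives in concentration series; signal loss fitted against DMSO.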
# [12] = system: guinea pig Leukotriene B4 Receptor (LTB4), gene 100379538; test: NVS_GPCR_gLTB4: NovaScreen (NVS) G Protein-Coupled Receptor Assay for guinea pig Leukotriene B4 Receptor (LTB4) (AID 2283247)
# Outline: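 Membranes from guinea pig spleen incubated 2 h with radioligand and compound; bound counts measured by filtration and scintillation. Screened first at 25 uM in duplicate, then actives titrated to a 50 uM top concentration relative to DMSO.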
# [13] = target: human Endothelin Receptor Type A (ETA), EDNRA (gene 1909) (UniProt P25101); test: NVS_GPCR_hETA: NovaScreen (NVS) G Protein-Coupled Receptor Assay for human Endothelin Receptor Type A (ETA) (AID 2283265)
# Outline: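 Binding of radioligand to membrane protein extracted from SH-SY5Y cells was read by filtration and scintillation after 3 h. Compounds were screened at 25 uM in duplicate, with hits followed up in singleton concentration series to 50 uM.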
# [14] = target: human Adenosine A2a Receptor (AdoRA2a), ADORA2A (gene 135) (UniProt P29274); test: NVS_GPCR_hAdoRA2a: NovaScreen (NVS) G Protein-Coupled Receptor Assay for human Adenosine A2a Receptor (AdoRA2a) (AID 2283256)
# Outline: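 HEK293-derived receptor preparation, radioligand displacement, 1.5 h, filtration + scintillation read. Loss of bound signal scored vs DMSO. Single-point 25 uM in duplicate first, then concentration-response for actives.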
# [15] = target: Adenosine receptor A1 (Bos taurus) (UniProt P28190); test: NVS_GPCR_bAdoR_NonSelective: NovaScreen (NVS) G Protein-Coupled Receptor Assay for bovine Adenosine Receptor (AdoR), Non-selective Binding (AID 2283244)
# Outline: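 Cell-free binding with membranes from bovine striatum: radioligand displaced by test chemical, read after 1 h by filtration and scintillation. Single-point 25 uM duplicate primary, 50 uM top concentration in follow-up curves, DMSO baseline.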
# [16] = NVS_GPCR_bNPY_NonSelective: NovaScreen (NVS) G Protein-Coupled Receptor Assay for bovine Neuropeptide Y (NPY) Receptor, Non-selective Binding (AID 2283245)
# Outline: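 Displacement of radioligand from bovine hippocampal membrane receptors, read by filtration and scintillation counting after 1 hour. Concentration-response to a top of 50 uM followed a 25 uM duplicate primary screen. Loss of signal versus DMSO.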
# [17] = target: human Adenosine A1 Receptor (AdoRA1), ADORA1 (gene 134) (UniProt P30542); test: NVS_GPCR_hAdoRA1: NovaScreen (NVS) G Protein-Coupled Receptor Assay for human Adenosine A1 Receptor (AdoRA1) (AID 2283254)
# Outline: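 Each chemical is first tested twice at 25 uM, actives later in dilution series, against a radioligand bound to human cortex membranes; after 1 h, filter-retained counts are compared with DMSO controls, lower signal indicating displacement.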
# [18] = target: human Adrenergic, Beta 3 Receptor (Adrb3), ADRB3 (gene 155) (UniProt P13945); test: NVS_GPCR_hAdrb3: NovaScreen (NVS) G Protein-Coupled Receptor Assay for human Adrenergic, Beta 3 Receptor (Adrb3) (AID 2283262)
# Outline: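 A cell-free filter binding assay read by scintillation counting, with displacement of a specific radioligand measured after 1 hour. The receptor source was SK-N-MC extracts (cells pretreated with isoproterenol and 8-bromo-cAMP). Compounds were first tested at 25 uM in duplicate and then in concentration series.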
# [19] = system: bovine Histamine 1 Receptor (H1), gene 281231; test: NVS_GPCR_bH1: NovaScreen (NVS) G Protein-Coupled Receptor Assay for bovine Histamine 1 Receptor (H1) (AID 2283246)
# Outline: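 Hits from a 25 uM duplicate primary screen were retested in concentration series (top 50 uM); binding measured as scintillation-counted displacement of radioligand from bovine cerebellar membranes after 1 h, normalised to DMSO.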
# [20] = target: human Adrenergic, Alpha 2A Receptor (Adra2A), ADRA2A (gene 150) (UniProt P08913); test: NVS_GPCR_hAdra2A: NovaScreen (NVS) G Protein-Coupled Receptor Assay for human Adrenergic, Alpha 2A Receptor (Adra2A) (AID 2283257)
# Outline: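 Displacement of a specific radioligand from HT29 membrane protein was counted by filter scintillation after 1 h. Compounds were screened in duplicate at 25 uM, and actives were retested in concentration series. Fitting was positive-direction against DMSO.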
# Chain of Beta-2 adrenergic receptor (Homo sapiens) (P07550 whole entry, looked up): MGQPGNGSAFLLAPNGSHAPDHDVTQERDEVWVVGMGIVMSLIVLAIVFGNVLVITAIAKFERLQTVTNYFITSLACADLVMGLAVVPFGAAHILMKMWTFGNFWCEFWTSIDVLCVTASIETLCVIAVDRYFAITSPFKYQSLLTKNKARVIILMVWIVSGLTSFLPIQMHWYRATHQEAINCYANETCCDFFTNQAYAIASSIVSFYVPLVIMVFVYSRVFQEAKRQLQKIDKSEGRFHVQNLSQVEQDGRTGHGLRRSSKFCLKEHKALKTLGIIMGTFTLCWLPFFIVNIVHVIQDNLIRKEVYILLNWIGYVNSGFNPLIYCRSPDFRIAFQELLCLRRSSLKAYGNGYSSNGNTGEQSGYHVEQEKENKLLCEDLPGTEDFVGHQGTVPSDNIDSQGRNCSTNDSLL
# Chain of guinea pig Opioid, Kappa 1 Receptor (OpiateK), OPRK1 (gene 100135587) (P41144 whole entry, looked up): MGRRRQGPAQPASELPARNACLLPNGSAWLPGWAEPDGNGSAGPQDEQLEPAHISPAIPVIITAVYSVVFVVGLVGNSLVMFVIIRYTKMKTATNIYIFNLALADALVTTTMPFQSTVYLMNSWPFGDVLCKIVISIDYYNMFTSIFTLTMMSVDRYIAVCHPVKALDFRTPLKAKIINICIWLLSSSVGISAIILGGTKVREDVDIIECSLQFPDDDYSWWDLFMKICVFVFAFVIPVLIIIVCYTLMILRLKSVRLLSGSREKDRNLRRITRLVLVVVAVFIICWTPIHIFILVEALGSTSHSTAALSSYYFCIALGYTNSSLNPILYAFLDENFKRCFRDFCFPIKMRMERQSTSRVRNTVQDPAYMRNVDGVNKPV
# Chain of human Adrenergic, Beta 3 Receptor (Adrb3), ADRB3 (gene 155) (P13945 whole entry, looked up): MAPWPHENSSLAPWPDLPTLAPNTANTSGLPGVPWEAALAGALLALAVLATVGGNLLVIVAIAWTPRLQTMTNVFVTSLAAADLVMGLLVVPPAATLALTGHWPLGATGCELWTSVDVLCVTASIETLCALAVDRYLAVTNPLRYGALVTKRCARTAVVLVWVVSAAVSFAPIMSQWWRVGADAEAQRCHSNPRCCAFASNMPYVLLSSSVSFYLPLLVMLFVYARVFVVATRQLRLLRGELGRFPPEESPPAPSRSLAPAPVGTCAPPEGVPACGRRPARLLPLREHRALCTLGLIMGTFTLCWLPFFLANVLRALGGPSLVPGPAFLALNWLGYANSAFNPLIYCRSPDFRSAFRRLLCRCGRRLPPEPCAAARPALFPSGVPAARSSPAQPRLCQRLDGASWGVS
# Chain of human Adrenergic, Alpha 2c Receptor (Adra2C), ADRA2C (gene 152) (P18825 whole entry, looked up): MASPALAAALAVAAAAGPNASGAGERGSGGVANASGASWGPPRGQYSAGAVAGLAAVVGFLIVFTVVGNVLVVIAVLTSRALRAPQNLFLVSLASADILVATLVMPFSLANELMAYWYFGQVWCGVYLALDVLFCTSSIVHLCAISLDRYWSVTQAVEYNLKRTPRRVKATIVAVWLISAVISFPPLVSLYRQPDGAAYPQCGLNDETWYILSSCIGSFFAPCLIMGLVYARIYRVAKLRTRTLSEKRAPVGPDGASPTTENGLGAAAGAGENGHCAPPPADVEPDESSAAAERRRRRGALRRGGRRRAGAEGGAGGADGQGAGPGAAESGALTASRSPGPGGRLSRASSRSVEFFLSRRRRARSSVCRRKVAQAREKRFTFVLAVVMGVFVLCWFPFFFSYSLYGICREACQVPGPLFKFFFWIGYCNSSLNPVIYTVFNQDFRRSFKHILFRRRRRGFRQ
# Chain of Adenosine receptor A1 (Bos taurus) (P28190 whole entry, looked up): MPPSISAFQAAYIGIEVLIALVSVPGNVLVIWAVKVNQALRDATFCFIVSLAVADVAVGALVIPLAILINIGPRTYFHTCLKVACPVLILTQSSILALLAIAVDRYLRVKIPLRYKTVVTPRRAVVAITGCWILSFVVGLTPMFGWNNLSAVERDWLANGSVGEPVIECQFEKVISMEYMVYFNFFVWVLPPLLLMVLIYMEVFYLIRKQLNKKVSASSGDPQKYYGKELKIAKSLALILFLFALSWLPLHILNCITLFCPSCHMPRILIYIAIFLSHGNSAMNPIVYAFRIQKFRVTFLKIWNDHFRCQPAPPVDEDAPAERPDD
# Chain of human Endothelin Receptor Type A (ETA), EDNRA (gene 1909) (P25101 whole entry, looked up): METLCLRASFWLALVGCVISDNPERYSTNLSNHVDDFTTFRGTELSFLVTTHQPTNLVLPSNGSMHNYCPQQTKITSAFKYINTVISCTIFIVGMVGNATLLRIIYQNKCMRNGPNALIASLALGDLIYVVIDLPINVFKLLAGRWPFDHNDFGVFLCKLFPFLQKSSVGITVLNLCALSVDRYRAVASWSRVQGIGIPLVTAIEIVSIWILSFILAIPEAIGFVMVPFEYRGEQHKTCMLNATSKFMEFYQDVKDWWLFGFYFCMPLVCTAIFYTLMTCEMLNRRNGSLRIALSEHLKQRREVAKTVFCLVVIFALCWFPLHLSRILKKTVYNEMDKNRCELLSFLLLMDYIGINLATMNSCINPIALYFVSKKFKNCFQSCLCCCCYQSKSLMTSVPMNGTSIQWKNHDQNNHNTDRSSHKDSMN
# Chain of human Serotonin, 5-Hydroxytryptamine Receptor 7 (5HT7), HTR7 (gene 3363) (P34969 whole entry, looked up): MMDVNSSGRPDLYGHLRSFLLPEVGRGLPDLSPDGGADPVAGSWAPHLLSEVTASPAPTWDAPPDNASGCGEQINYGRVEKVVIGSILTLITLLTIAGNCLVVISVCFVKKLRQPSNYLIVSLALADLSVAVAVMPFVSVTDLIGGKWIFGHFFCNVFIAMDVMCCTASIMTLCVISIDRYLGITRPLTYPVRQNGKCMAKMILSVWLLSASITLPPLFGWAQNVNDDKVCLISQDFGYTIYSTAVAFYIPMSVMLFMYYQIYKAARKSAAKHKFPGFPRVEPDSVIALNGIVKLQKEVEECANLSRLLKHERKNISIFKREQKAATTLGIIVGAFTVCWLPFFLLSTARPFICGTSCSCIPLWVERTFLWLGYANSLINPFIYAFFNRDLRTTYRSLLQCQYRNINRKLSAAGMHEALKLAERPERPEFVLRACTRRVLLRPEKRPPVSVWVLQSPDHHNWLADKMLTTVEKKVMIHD
# Chain of Type-1 angiotensin II receptor (Homo sapiens) (P30556 whole entry, looked up): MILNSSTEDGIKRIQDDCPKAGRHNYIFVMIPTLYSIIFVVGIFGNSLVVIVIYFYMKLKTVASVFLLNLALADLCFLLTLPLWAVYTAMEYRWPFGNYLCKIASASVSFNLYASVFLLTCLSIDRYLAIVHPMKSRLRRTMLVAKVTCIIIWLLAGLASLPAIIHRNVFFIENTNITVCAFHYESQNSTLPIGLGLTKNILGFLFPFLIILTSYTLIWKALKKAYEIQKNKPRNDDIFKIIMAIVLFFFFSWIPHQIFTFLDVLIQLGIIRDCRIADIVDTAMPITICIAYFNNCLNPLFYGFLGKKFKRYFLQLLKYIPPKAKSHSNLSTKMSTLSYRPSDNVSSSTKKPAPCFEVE
# Chain of human Serotonin, 5-Hydroxytryptamine Receptor 5A (5HT5A), HTR5A (gene 3361) (P47898 whole entry, looked up): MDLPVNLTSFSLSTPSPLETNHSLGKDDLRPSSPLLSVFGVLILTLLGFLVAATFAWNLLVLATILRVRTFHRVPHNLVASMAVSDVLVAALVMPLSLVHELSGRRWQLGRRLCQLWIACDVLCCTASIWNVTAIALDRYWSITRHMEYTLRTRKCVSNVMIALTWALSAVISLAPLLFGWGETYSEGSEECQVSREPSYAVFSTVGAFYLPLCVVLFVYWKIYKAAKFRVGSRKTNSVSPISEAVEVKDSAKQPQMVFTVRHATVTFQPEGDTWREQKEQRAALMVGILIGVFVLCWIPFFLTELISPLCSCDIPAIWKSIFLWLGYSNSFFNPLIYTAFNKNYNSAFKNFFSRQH
# Chain of human Adenosine A1 Receptor (AdoRA1), ADORA1 (gene 134) (P30542 whole entry, looked up): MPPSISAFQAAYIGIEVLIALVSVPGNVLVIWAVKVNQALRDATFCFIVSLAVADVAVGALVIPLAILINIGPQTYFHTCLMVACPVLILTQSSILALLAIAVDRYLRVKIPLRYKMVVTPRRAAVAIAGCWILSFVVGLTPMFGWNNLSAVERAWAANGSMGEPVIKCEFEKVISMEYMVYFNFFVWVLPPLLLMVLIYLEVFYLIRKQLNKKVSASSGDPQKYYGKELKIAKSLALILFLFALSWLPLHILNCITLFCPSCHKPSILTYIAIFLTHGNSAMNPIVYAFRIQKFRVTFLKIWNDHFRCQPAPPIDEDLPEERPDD
# Chain of human Adenosine A2a Receptor (AdoRA2a), ADORA2A (gene 135) (P29274 whole entry, looked up): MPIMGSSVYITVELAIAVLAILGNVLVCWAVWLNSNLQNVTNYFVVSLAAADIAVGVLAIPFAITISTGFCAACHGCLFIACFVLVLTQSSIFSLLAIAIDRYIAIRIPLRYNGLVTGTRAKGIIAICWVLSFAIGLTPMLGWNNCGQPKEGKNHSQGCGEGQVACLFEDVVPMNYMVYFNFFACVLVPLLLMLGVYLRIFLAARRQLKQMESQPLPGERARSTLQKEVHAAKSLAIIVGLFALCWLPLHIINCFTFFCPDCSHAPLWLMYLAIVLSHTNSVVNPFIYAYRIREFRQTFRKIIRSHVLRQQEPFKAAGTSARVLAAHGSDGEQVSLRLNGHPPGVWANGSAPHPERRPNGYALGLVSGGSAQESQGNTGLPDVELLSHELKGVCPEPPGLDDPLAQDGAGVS
# Chain of human Adrenergic, Beta 1 Receptor (Adrb1), ADRB1 (gene 153) (P08588 whole entry, looked up): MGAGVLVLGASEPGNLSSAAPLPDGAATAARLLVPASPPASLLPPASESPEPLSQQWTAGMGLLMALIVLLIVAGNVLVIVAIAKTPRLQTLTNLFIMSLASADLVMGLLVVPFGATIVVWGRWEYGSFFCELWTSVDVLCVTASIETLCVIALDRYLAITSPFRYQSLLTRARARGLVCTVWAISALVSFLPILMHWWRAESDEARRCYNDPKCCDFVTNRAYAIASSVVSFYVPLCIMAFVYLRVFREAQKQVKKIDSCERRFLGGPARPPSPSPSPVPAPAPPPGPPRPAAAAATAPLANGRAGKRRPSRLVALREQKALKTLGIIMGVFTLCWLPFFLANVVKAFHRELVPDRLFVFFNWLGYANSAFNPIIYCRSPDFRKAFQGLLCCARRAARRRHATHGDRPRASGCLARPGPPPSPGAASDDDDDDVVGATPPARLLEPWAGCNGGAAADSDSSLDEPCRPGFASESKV
compound,measurement,setting,value
CCCCCCCCCCCCCCOS(=O)(=O)O,AC50,[1],9.7 µM (active)
same,AC50,[2],25 µM (active)
same,AC50,[3],20.3 µM (active)
same,AC50,[4],39.1 µM (active)
same,AC50,[5],16.5 µM (active)
same,AC50,[6],5.22 µM (active)
same,AC50,[7],2.99 µM (active)
same,AC50,[8],15.4 µM (active)
same,outcome,[9],inactive
same,AC50,[10],13.3 µM (active)
O=C1CCCCC1,outcome,[11],inactive
O=Cc1ccccc1C=O,outcome,[12],inactive
same,AC50,[11],9.81 µM (active)
same,outcome,[9],inactive
same,AC50,[13],19.2 µM (active)
Cc1cc(Cc2ccc(N)c(C)c2)ccc1N,outcome,[3],inactive
same,outcome,[14],inactive
O=C(O)CN(CC(=O)O)CC(=O)O,outcome,[15],inactive
CCc1cc(C2=C(C(=O)O)N(c3ccccc3C(F)(F)F)S(=O)(=O)c3ccccc32)cc2c1OCO2,AC50,[12],3.48 µM (active)
same,outcome,[11],inactive
same,AC50,[9],16.2 µM (active)
same,AC50,[13],0.0451 µM (active)
CCN(CC)CCOc1ccc(C(=C(Cl)c2ccccc2)c2ccccc2)cc1,AC50,[16],30 µM (active)
same,AC50,[2],4.82 µM (active)
same,AC50,[3],1.46 µM (active)
same,outcome,[11],inactive
same,AC50,[4],5.6 µM (active)
same,AC50,[17],11 µM (active)
same,AC50,[5],3.31 µM (active)
same,AC50,[14],11.6 µM (active) [middle of 4 runs]
same,AC50,[7],1.58 µM (active)
same,AC50,[8],18.2 µM (active)
same,outcome,[18],inactive
same,AC50,[10],17.3 µM (active)
same,AC50,[13],29.1 µM (active)
CCCCc1nc2cccnc2n1Cc1ccc(-c2ccccc2-c2nnn[nH]2)cc1,AC50,[12],10.9 µM (active)
same,AC50,[11],10 µM (active)
same,outcome,[7],inactive
same,AC50,[9],0.0191 µM (active)
CN(C)CCCN1c2ccccc2Sc2ccc(Cl)cc21,outcome,[19],inactive
same,AC50,[2],1.66 µM (active)
same,AC50,[3],1.35 µM (active)
same,AC50,[11],10.1 µM (active)
same,AC50,[20],1.43 µM (active)
same,AC50,[6],25 µM (active)
same,AC50,[8],17.1 µM (active)
same,AC50,[18],25 µM (active)
CN(C)C(=O)NC1(c2ccccc2)CCN(CC[C@@]2(c3ccc(F)c(F)c3)CN(C(=O)c3ccccc3)CCO2)CC1,outcome,[15],inactive
same,outcome,[2],inactive
same,AC50,[11],3.94 µM (active)
same,AC50,[14],23.5 µM (active)
CCC(C)N(C)C(=O)c1cc2ccccc2c(-c2ccccc2Cl)n1 (centres undefined),AC50,[3],15.9 µM (active)
same,AC50,[11],1.91 µM (active)
same,AC50,[17],6.11 µM (active)
same,AC50,[14],7.37 µM (active)
same,AC50,[9],15.9 µM (active)
Nc1nc(Cl)nc2c1ncn2[C@H]1C[C@H](O)[C@@H](CO)O1,AC50,[15],10.6 µM (active)
same,AC50,[17],8.99 µM (active)
same,AC50,[14],13.1 µM (active)
CCCCCCCCCC[N+](C)(C)[O-],outcome,[18],inactive
NC(=Nc1ccccc1)Nc1ccccc1,outcome,[2],inactive
same,AC50,[11],25 µM (active)
same,AC50,[5],11.8 µM (active)
Cc1cc(SC2=C(O)C[C@@](CCc3ccc(N)cc3)(C(C)C)OC2=O)c(C(C)(C)C)cc1CO,outcome,[15],inactive
